Records with an inconclusive call do not appear. Active and inactive are the calls of the source. Unless noted, the call rests on the fitted dose curve; in most records, active means well fitted curve in the direction sought with a large enough effect in the repeat runs; inconclusive means weak or mixed curves; inactive means no such curve, though single readings can be large; an effect the other way counts as inactive or inconclusive.
What was measured:
[1] = qHTS assay to identify small molecule agonists of the NFkB signaling pathway (AID 1159509; active means well fitted curve in the direction sought with a large enough effect in the signal ratio in the repeat runs, not every such curve was filed as active; the % refers to the signal ratio; further: series mostly up to about 61 µM; on the % scale 0 is the no-effect control and ±100 the full control effect)
Outline: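 Readout: FRET fluorescence, 405 nm excitation, 460/530 nm emission; beta-lactamase expression disrupts FRET. Cells: ME-180 stably carrying NF-kB-driven bla reporter. Compound exposure 5 hr, 37 C, 5% CO2.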

[2] = qHTS assay to identify small molecule agonists of the NFkB signaling pathway - cell viability counter screen (AID 1159515; calls by dose curve; further: series mostly up to about 61 µM; on the % scale 0 is the no-effect control and ±100 the full control effect; nearly all actives have a fitted effect of over 55% in size)
Outline: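 ME-180 NFkB-bla cells, 2,000/well; overnight attach; compound 5 hr, 37 C/5% CO2; LiveBLAzer substrate 1.5 hr RT; then CellTiter-Glo in same wells, 30 min RT, luminescence read.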

[3] = qHTS assay to identify small molecule agonists of the endoplasmic reticulum stress response signaling pathway (AID 1159516; active means well fitted activation curve with a large enough effect in the signal ratio in the repeat runs, not every such curve was filed as active; the % refers to the signal ratio; further: on the % scale 0 is the no-effect control and ±100 the full control effect)
Outline: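 HeLa ESRE-bla reporter line; cpd 5 h, 37 C/5% CO2; LiveBLAzer B/G FRET substrate 2 h RT; ex 405, em 460/530 nm.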

[4] = qHTS assay to identify small molecule agonists of the endoplasmic reticulum stress response signaling pathway - cell viability counter screen (AID 1159517; calls by dose curve;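 further: HeLa cells carrying an ER stress response element beta-lactamase reporter; series mostly up to about 61 µM; on the % scale 0 is the no-effect control and ±100 the full control effect; nearly all actives have a fitted effect of over 50% in size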)
Outline: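 After overnight attachment, ESRE-bla HeLa cells were treated with Tox21 library compounds for 5 hr. CellTiter-Glo luminescence, read 30 min post-addition at room temperature, reported viability.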

[5] = qHTS assay to identify small molecule antagonists of the retinoid-related orphan receptor gamma (ROR-gamma) signaling pathway - cell viability counter screen (AID 1159520); further: on the % scale 0 is the no-effect control and ±100 the full control effect; nearly all actives have a fitted effect of over 50% in size
Outline: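 Cytotoxicity was read from cellular ATP (CellTiter-Glo luminescence) after 16 hr at 37 C with 1 uM doxycycline induction. The inducer was added 2 hr after compound transfer to Tet-on ROR gamma CHO cells.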

[6] = biological target: Nuclear receptor ROR-gamma (Homo sapiens) (UniProt P51449); assay: qHTS assay to identify small molecule antagonists of the retinoid-related orphan receptor gamma (ROR-gamma) signaling pathway (AID 1159521; further: nearly all actives have a fitted effect of over 50% in size; further: potency means the concentration at half of the fitted maximal effect;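 on activity change, negative = inhibition: CHO cells with doxycycline inducible ROR-gamma driving an RORE luciferase reporter; top concentration of the series differs between compounds; on the % scale 0 is the no-effect control and ±100 the full control effect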)
Outline: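 Decreased RORE-driven luciferase luminescence indicates antagonism. Tet-on RORγ CHO cells received compound, then 1 uM final doxycycline 2 h later; signal read after 16 h incubation.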

[7] = qHTS assay to identify small molecule agonists of the AP-1 signaling pathway - cell viability counter screen (AID 1159525; calls by dose curve; further: nearly all actives have a fitted effect of over 55% in size)
Outline: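 Intracellular ATP by Cell Titer Glo luminescence (30 min, RT) in the same ME-180 AP-1-bla wells after the 5 h compound exposure at 37 °C. Normalised to tetra n-octyl ammonium bromide and DMSO controls.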

[8] = qHTS assay to identify small molecule agonists of the vitamin D receptor (VDR) signaling pathway - cell viability counter screen (AID 743224); further: series mostly up to about 63 µM; on the % scale 0 is the no-effect control and ±100 the full control effect; nearly all actives have a fitted effect of over 50% in size
Outline: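 Cytotoxicity counter screen: VDR-bla cells, 16 h compound exposure at 37C, 5% CO2; CellTiter-Glo luminescence, 30 min RT, same wells as bla read.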

[9] = qHTS assay to identify small molecule antagonists of the vitamin D receptor (VDR) signaling pathway - cell viability counter screen (AID 743225)
Outline: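 Parallel cytotoxicity test: VDR-UAS-bla HEK 293T, 3 nM (final) 1-alpha,25-dihydroxyvitamin D3 with test compound, 16 h, 37C. Endpoint is CellTiter-Glo luminescence in the same wells.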

COC(=O)c1ccc2cc(C(=O)OC)ccc2c1
inactive: outcome [1] | outcome [2] | outcome [3] | outcome [4] | activity, negative = cytotoxicity [5] -0.583% [at 19 µM] | activity change, negative = inhibition [6] 0.445% [at 19 µM] | viability change, negative = cytotoxic [7] 2.85% [at 15.8 µM]

CN1CCN(C2=Nc3cc(F)ccc3Cc3ccccc32)CC1
inactive: Potency [8] | outcome [1] | outcome [2] | outcome [3] | outcome [4] | Potency [5] | Potency [6] | outcome [7]

CC(Oc1c(Cl)cccc1Cl)C1=NCCN1 (stereo not given)
inactive: Potency [8] | Potency [9] | outcome [1] | outcome [2] | outcome [3] | outcome [4] | Potency [5] | Potency [6] | outcome [7]

C[C@]12C(=O)OC(=O)[C@H]1[C@H]1C=C[C@@H]2C1
inactive: Potency [8] | Potency [9] | outcome [1] | outcome [2] | outcome [3] | outcome [4] | Potency [5] | Potency [6] | outcome [7]

CCOC(=O)CS
inactive: Potency [8] | outcome [1] | outcome [2] | outcome [3] | outcome [4] | Potency [5] | Potency [6] | outcome [7]

Cc1ccc([N+](=O)[O-])c(N)c1
inactive: Potency [8] | outcome [1] | outcome [2] | outcome [3] | outcome [4] | Potency [5] | Potency [6] | outcome [7]

CN(C)CC[C@@H](c1ccc(Cl)cc1)c1ccccn1
inactive: Potency [8] | Potency [9] | outcome [1] | outcome [2] | outcome [3] | outcome [4] | Potency [5] | Potency [6] | outcome [7]

C[C@]12CCC(=O)C=C1CC[C@@H]1[C@@H]2CC[C@@]2(C)[C@H]1CC[C@]2(O)C(=O)CO
inactive: Potency [8] | Potency [9] | outcome [1] | outcome [2] | outcome [3] | outcome [4] | Potency [5] | Potency [6] | outcome [7]

CC1=NN(c2cc(Cl)c(S(=O)(=O)O)cc2Cl)C(=O)C1N=Nc1ccc(S(=O)(=O)O)cc1 (stereo not given)
inactive: Potency [8] | Potency [9] | outcome [1] | outcome [2] | outcome [3] | outcome [4] | Potency [5] | Potency [6] | outcome [7]

O=C(O)c1ccccc1Nc1cc(Cl)ccc1C(=O)O
inactive: outcome [1] | outcome [2] | outcome [3] | outcome [4] | activity, negative = cytotoxicity [5] -2.84% [at 19 µM] | activity change, negative = inhibition [6] -10.7% [at 19 µM]

C=CC(C)(O)CC/C=C(\C)CCC=C(C)C (stereo not given)
inactive: Potency [8] | outcome [1] | outcome [2] | outcome [3] | outcome [4] | Potency [5] | Potency [6] | outcome [7]

COc1ccc2nc(NC(=O)Nc3ccccc3)sc2c1
inactive: Potency [8] | Potency [9] | outcome [1] | outcome [2] | outcome [3] | outcome [4] | Potency [5] | Potency [6] | outcome [7]

CCC(=O)c1ccc2c(c1)N(CCCN(C)C)c1ccccc1S2
inactive: outcome [1] | outcome [2] | outcome [3] | outcome [4] | Potency [5] | Potency [6]

CCCCOc1cc(C(=O)NCCN(CC)CC)c2ccccc2n1
inactive: Potency [8] | outcome [1] | outcome [2] | outcome [3] | outcome [4] | Potency [5] | Potency [6] | outcome [7]

CNCCC(Oc1ccccc1OC)c1ccccc1 (stereo not given)
inactive: Potency [8] | Potency [9] | outcome [1] | outcome [2] | outcome [3] | outcome [4] | Potency [5] | Potency [6] | outcome [7]

CCCCCCCCCCCCCCCCOP(=O)([O-])OCC[N+](C)(C)C
inactive: Potency [8] | outcome [1] | outcome [2] | outcome [3] | outcome [4] | Potency [5] | Potency [6] | outcome [7]

CC(C)O
inactive: outcome [1] | outcome [2] | outcome [3] | outcome [4] | Potency [5]
active: Potency [6] 65.6 µM

ICCc1ccccc1
inactive: Potency [8] | outcome [1] | outcome [2] | outcome [3] | outcome [4] | Potency [5] | outcome [7]
active: Potency [6] 59.9 µM

CC(C)(C)c1ccc(OC(=O)c2ccccc2O)cc1
inactive: outcome [1] | outcome [2] | outcome [3] | outcome [4] | Potency [5] | Potency [6] | outcome [7]

CCCc1c2oc(C(=O)O)cc(=O)c2cc2c(=O)cc(C(=O)O)n(CC)c12
inactive: Potency [8] | Potency [9] | outcome [1] | outcome [2] | outcome [3] | outcome [4] | Potency [5] | Potency [6] | outcome [7]

CN1CCC[C@@H]1Cc1c[nH]c2ccc(CCS(=O)(=O)c3ccccc3)cc12
inactive: Potency [8] | outcome [1] | outcome [2] | outcome [3] | outcome [4] | Potency [5] | Potency [6] | outcome [7]

CCNCCO
inactive: Potency [8] | outcome [1] | outcome [2] | outcome [3] | outcome [4] | Potency [5] | Potency [6] | outcome [7]

CC1(C)O[C@@H]2C[C@H]3[C@@H]4CCC5=CC(=O)CC[C@]5(C)[C@@]4(F)[C@@H](O)C[C@]3(C)[C@]2(C(=O)CCl)O1
active: Potency [6] 13.3 µM
inactive: Potency [8] | outcome [1] | outcome [2] | outcome [3] | outcome [4] | Potency [5] | outcome [7]

Cc1nc(-c2ccccn2)ncc1C(=O)Nn1cc(C)c2cc(F)ccc21
inactive: Potency [8] | Potency [9] | outcome [1] | outcome [2] | outcome [3] | outcome [4] | Potency [5] | Potency [6] | outcome [7]

O=c1[nH]cnc2c1ncn2[C@@H]1O[C@H](CO)[C@@H](O)[C@H]1O
inactive: Potency [8] | Potency [9] | outcome [1] | outcome [2] | outcome [3] | outcome [4] | Potency [5] | Potency [6] | outcome [7]

OCc1c2ccccc2cc2ccccc12
inactive: outcome [1] | outcome [2] | outcome [3] | outcome [4] | Potency [5] | Potency [6] | outcome [7]

CC(C)=CCCC(C)CCOC=O (stereo not given)
inactive: outcome [1] | outcome [2] | outcome [3] | outcome [4] | Potency [5] | Potency [6] | outcome [7]

CCC(=O)O[C@]1(C(=O)SCF)[C@H](C)C[C@H]2[C@@H]3C[C@H](F)C4=CC(=O)C=C[C@]4(C)[C@@]3(F)[C@@H](O)C[C@@]21C
inactive: Potency [8] | Potency [9] | outcome [1] | outcome [2] | outcome [3] | outcome [4] | Potency [5] | Potency [6] | outcome [7]
